# Rows were chosen to be rich in hits. Some 0.72% of all compounds tested hit in one or more screens of this group.
# MRP-1 activ = MRP-1 activation. 140,000 compounds, 0.61% hits. H69AR cells + doxorubicin, viability rescue, CellTiter-Glo. viability increase, % at 10 µM;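 active = viability gain under doxorubicin at or above a set limit, the compound median plus 3 SD, cut at about 4.7% in these data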;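 note: MRP-1 overexpressing cells given doxorubicin 25 µM after compound pretreatment; 18-22 h compound pretreatment then 72 h with doxorubicin before readout; 0% = doxorubicin-only wells and 100% = vehicle-treated cells without doxorubicin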
# Phagocyt inh = inhibitors of macrophage phagocytosis. J774A.1 macrophage IgG-bead phagocytosis, imaging. inhibition, % at 5 µM. 110,000 compounds, 0.07% hits. AID 1029;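 active = inhibition above the mean of the plate negative controls plus 5 SD, cut at about 13% in these data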;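 note: phagocytic index as fraction of beads internalized from green versus red external bead signal; plate controls were DMSO negative control for no effect and cytochalasin-D positive control for full effect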
# MRP reversal = compounds reversing MRP-mediated drug resistance | H69AR cells + 2 uM doxorubicin, CellTiter-Glo, 72 h | differential viability (reversal), % at 10 µM | 85,000 compounds, 0.04% hits;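 active = viability drop by adding the cancer drug above about 55%, with treated viability meeting a 40% cutoff, limit read from the data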;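 note: viability without doxorubicin minus viability with 2 µM doxorubicin for each compound; larger differential means the compound sensitizes cells more to doxorubicin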
# Starred values were filed as active, the others as inactive; / = no result given; + = active, no number.
SMILES,MRP-1 activ,Phagocyt inh,MRP reversal
Cc1cccc(-n2ncc3c(N4CCCC4)ncnc32)c1,-1,/,-15
Cn1c(=O)c(NCCO)c2c3c(cccc31)C(=O)c1ccccc1-2,-4,-1,-13
CCOC(=O)Cc1csc(NC(=O)c2c(-c3c(F)cccc3Cl)noc2C)n1,-4,-2,-11
N#C/C(=C\c1ccc(F)cc1)c1n[nH]c(Cn2cncn2)n1,-3,-2,-22
Cc1ccc(C2NNC(=O)C2NC(=O)c2ccccc2)cc1 (configuration not stated),0,-1,/
NC1=NC(=O)/C(=C/c2cn(CCC(=O)O)nc2-c2ccc(Cl)cc2)S1,5.5*,-6,/
O=C1/C(=C/c2cccnc2)SC(=S)N1c1ccccc1,2,-19,/
O=C(Nc1cccs1)OCCN1CCN(Cc2ccccc2)CCC1=O,-1,/,/
CC1Nc2ccccc2C(=O)N1NS(=O)(=O)c1ccccc1 (configuration not stated),-1,-6,/
O=C(COC(=O)C1CCN(S(=O)(=O)c2cccc3cccnc23)CC1)c1ccccc1,-2,-8,/
CCCC1=C(C(=O)OCC)C(c2cc(Cl)cc(OC)c2OCc2ccccc2)NC(=O)N1 (configuration not stated),-4,/,-2
O=C(NNC(=O)c1cccnc1)Nc1cccc2ccccc12,5.7*,/,/
CCNc1ccc(C(=O)OCC(=O)NCc2ccc(C)cc2)cc1[N+](=O)[O-],0,-9,/
C=CCNc1oc(-c2cccc3ccccc23)nc1C#N,1,0,12
Clc1ccc(OCCSc2ncccn2)c2ccccc12,5.0*,0,2
CC(=O)/C(C#N)=C1\NC(=O)C(Cc2ccc(C)c(C)c2)S1 (configuration not stated),8.8*,-3,11
CCOc1ccc(-n2nc3c(-n4ncc(C#N)c4N)nnc(C)c3c2C)cc1,/,/,-4
COc1ccccc1N(C(=O)c1snc(C(N)=O)c1N)C(C(=O)NCCC(C)C)c1ccco1 (configuration not stated),0,-2,7
Cc1ccc2nc(SCCCCOc3ccccc3)[nH]c2c1,0,/,/
O=C(CSc1ncn[nH]1)NCCOc1ccccc1,0,-1,-12
COc1ccc(Cc2nc3ccccc3n2CC(=O)N/N=C/c2ccc(C)cc2O)cc1OC,3,-8,/
Cc1cccc(NC(=O)c2ccc(N3CCCCC3)c([N+](=O)[O-])c2)n1,3,-1,/
N=C(N)SCc1ccccn1,6.3*,1,/
Cc1cc2n(n1)C(c1ccccc1)CC(c1ccc(Br)cc1)=N2 (configuration not stated),5.5*,-5,/
Cc1c(C)n(C)c2ccc(C(=O)NCc3cccs3)cc12,5.5*,0,25
SMILES,MRP-1 activ,Phagocyt inh,MRP reversal
NNC(=O)CNC(c1ccccc1)c1cc(Br)ccc1NC(=O)c1ccc(Br)cc1 (configuration not stated),0,-6,/
O=C(CNC(=O)c1ccc2c(c1)OCCO2)N/N=C/c1ccc(O)cc1O,2,-7,/
O=C(Nc1ccccc1-c1nnc(SCc2ccc(Cl)cc2)o1)c1ccccc1,3,0,/
N#CCC(=O)N/N=C/c1ccc(Sc2nc3ccccc3s2)o1,0,/,/
Cc1nnc(NC(=O)c2ccco2)s1,5.6*,0,0
CCOc1ccc(Br)cc1S(=O)(=O)Nc1cccc(S(=O)(=O)N(C)c2ccccc2)c1,0,-8,/
Cc1ccc(/C=C2/SC(=S)N(CCC(=O)N3CCN(c4ccccc4)CC3)C2=O)cc1,4,0,/
O=C(CCCCl)NC1=NN(c2ccccc2)C(=O)C1,7.3*,/,/
CCc1nnc(NC(=O)c2ccc(S(=O)(=O)NCC(C)C)cc2)s1,9.6*,-1,/
CC(C)CCn1c(=O)c2ccccc2n2c(CN(C)Cc3ccccc3)nnc12,-4,2,62*
O=C(COc1ccc(Cl)cc1)NCc1nnc(SCC(=O)N2CCCCC2)o1,1,0,8
Cc1cc(N/N=C/c2ccc(O)cc2O)nc(-n2nc(C)cc2C)n1,5.3*,-8,/
O=C(COc1ccc(Br)cc1CNCCCN1CCOCC1)Nc1ccccc1,-4,-4,/
Cc1ccc(N2CCN(c3ccc(C)cc3)C2c2cccnc2)cc1,1,1,14
Cc1cccc(-n2ncc3c(N4CC(C)CC(C)C4)ncnc32)c1 (configuration not stated),5.3*,0,-6
Clc1ccc(CSc2ncn[nH]2)cc1,5.9*,-1,-2

# Compound activity as filed in PubChem BioAssay.
